We go through 39 molecules from PubChem BioAssay (EPA / NIEHS).

In assay [1] the target is rat Androgen Receptor (AR), Ar (gene 24208) (UniProt P15207). Kind of assay: NVS_NR_rAR: NovaScreen (NVS) Nuclear Receptor Binding Assay for rat Androgen Receptor (AR) (AID 2283366). The procedure, abridged: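 Cell-free radioligand binding on extracts of prostate from testosterone-pretreated rats, read by filter-based scintillation counting 18 h after dosing. Loss of bound signal fitted positively versus DMSO; primary screen in duplicate at 25 uM, actives followed up in concentration series.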

The target of assay [2] is Nuclear receptor subfamily 1 group I member 2 (Homo sapiens) (UniProt O75469). As to the kind of experiment: NVS_NR_hPXR: NovaScreen (NVS) Nuclear Receptor Binding Assay for human Pregnane X Receptor (PXR) (AID 2283365).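 Note: a drop in FRET signal versus DMSO baseline means the compound binds.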 In outline: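 Read-out: TR-FRET, human PXR, 2 h post-dosing, cell-free. Loss of signal vs DMSO taken as binding activity; 25 uM primary, concentration series secondary.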

In assay [3] the target is Peroxisome proliferator-activated receptor gamma (Homo sapiens) (UniProt P37231). Kind of assay: NVS_NR_hPPARg: NovaScreen (NVS) Nuclear Receptor Binding Assay for human Peroxisome Proliferator-activated Receptor gamma (PPARg) (AID 2283370). In outline:
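Extracted receptor protein, cell-free; compound incubated 2 h then fluorescence polarization read. Baseline: DMSO. Actives from 25 uM duplicate screen re-run across concentrations.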

In assay [4] the target is human Thyroid Receptor Alpha (TRa), THRA (gene 7067) (UniProt P10827). As to the kind of experiment: NVS_NR_hTRa_Antagonist: NovaScreen (NVS) Nuclear Receptor Binding Assay for human Thyroid Receptor Alpha Antagonism (TRa) (AID 2283362).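 Note: activity is loss of signal relative to DMSO baseline.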 In outline: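 In this biochemical format, receptor protein is dosed with chemical and read after 1 hour via AlphaLISA. Decreases from the DMSO baseline indicate antagonist activity; screening used 25 uM in duplicate before concentration-response confirmation.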

Assay [5] deals with Glucocorticoid receptor (Homo sapiens) (UniProt P04150). As to the kind of experiment: NVS_NR_hGR: NovaScreen (NVS) Nuclear Receptor Binding Assay for human Glucocorticoid Receptor (GR) (AID 2283363).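 For AC50: activity is loss of specific radioligand binding signal relative to DMSO.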 The procedure, abridged: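 Competitive displacement of a labelled ligand was measured on cell-free receptor preparations after 16 h exposure. Initial testing used 25 uM in duplicate with plate controls; confirmed actives went into concentration series.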

Assay [6] has as its system guinea pig Dopamine Transporter (DAT), gene 100714898. As to the kind of experiment: NVS_TR_gDAT: NovaScreen (NVS) Transporter Assay for guinea pig Dopamine Transporter (DAT) (AID 2283369).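 Note: active compounds lower bound radioligand signal relative to DMSO.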 In outline: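 Primary pass: duplicate wells at 25 uM, threshold e.g. 30% inhibition. Follow-up: singleton concentration-response, highest 50 uM. Radioligand binding on guinea pig striatal membranes, 2 h, filtration scintillation detection.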

The target of assay [7] is guinea pig Sigma Receptor, Non-selective Binding, SIGMAR1 (gene 100135589) (UniProt Q60492). As to the kind of experiment: NVS_OR_gSIGMA_NonSelective: NovaScreen (NVS) Nuclear Receptor Binding Assay for guinea pig Sigma Receptor, Non-selective Binding (AID 2283367). In outline:
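gp brain membr., radioligand displacement, 1 h, filtration + scint. counting; DMSO = baseline; 25 uM x2 primary, conc.-response confirm.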

The target in assay [8] is Retinoic acid receptor alpha (Homo sapiens) (UniProt P10276). Kind of assay: NVS_NR_hRARa_Agonist: NovaScreen (NVS) Nuclear Receptor Binding Assay for human Retinoic Acid Alpha Receptor Agonism (RAR) (AID 2283361). The procedure, abridged: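 Readout is time-resolved fluorescence resonance energy transfer after a 2 h exposure of cell-free extracted receptor protein. Initial testing used 25 uM in duplicate, with concentration-response follow-up for active chemicals.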

The target of assay [9] is human Adenosine Transporter (Adot), SLC29A1 (gene 2030) (UniProt Q99808). Kind of assay: NVS_TR_hAdoT: NovaScreen (NVS) Transporter Assay for human Adenosine Transporter (Adot) (AID 2283368). In outline: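 U937-derived membranes, cell-free radioligand binding, filter scintillation 1 h after dosing. 25 uM duplicate screen; hits (e.g. 30% inhibition) run in concentration-response up to 50 uM; loss of signal versus DMSO.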

In assay [10] the test system is rat Norepinephrine Transporter (NET), gene 83511. Kind of assay: NVS_TR_rNET: NovaScreen (NVS) Transporter Assay for rat Norepinephrine Transporter (NET) (AID 2283373). In outline: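 Rat forebrain membranes; radioligand binding measured by filter-based scintillation counting 1 hour after dosing. Loss of specific binding versus DMSO baseline scored; primary screen in duplicate at 25 uM, actives followed up in concentration series.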

Where “and” joins values, the source holds several entries; their conditions need not be identical. Equal entries are not always repeated. Records with an inconclusive call do not appear. Some structures have more than one record in an assay (separate samples or runs), and their calls can disagree. Calls of active or inactive are those of the source. Rule for the calls: active = hit-call score of the fitted dose curve at least 0.9, where 1 is the maximum; inconclusive = response in the unintended direction; inactive = score below 0.9.

guinea pig Sigma Receptor, Non-selective Binding, SIGMAR1 (gene 100135589), sequence (Q60492 whole entry, looked up): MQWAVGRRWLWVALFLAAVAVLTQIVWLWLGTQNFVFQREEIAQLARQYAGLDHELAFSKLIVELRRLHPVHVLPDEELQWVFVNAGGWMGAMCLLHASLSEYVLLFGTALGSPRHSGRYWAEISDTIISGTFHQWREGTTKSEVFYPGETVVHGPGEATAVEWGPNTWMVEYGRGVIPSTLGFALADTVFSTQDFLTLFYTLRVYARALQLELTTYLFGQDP
Glucocorticoid receptor (Homo sapiens), sequence (P04150 whole entry, looked up): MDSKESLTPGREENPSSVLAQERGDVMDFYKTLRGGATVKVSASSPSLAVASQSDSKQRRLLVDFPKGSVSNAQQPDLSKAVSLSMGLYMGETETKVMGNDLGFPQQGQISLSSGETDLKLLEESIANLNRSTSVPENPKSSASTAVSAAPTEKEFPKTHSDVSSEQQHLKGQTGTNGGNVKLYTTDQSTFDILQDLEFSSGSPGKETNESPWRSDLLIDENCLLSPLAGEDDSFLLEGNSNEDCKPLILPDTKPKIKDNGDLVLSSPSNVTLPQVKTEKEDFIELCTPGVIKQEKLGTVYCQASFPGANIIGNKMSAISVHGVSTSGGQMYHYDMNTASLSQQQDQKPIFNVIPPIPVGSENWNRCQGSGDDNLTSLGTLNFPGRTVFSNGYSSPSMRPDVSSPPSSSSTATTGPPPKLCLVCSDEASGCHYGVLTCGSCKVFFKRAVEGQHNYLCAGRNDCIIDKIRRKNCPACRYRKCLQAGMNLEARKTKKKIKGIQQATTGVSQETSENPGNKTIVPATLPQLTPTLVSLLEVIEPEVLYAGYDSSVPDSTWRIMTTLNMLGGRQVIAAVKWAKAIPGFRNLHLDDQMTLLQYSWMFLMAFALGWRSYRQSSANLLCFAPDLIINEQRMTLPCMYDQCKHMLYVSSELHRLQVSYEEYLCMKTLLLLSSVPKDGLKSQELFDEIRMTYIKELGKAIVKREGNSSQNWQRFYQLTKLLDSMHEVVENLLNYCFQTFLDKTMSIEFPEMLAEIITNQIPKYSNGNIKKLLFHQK
rat Androgen Receptor (AR), Ar (gene 24208), sequence (P15207 whole entry, looked up): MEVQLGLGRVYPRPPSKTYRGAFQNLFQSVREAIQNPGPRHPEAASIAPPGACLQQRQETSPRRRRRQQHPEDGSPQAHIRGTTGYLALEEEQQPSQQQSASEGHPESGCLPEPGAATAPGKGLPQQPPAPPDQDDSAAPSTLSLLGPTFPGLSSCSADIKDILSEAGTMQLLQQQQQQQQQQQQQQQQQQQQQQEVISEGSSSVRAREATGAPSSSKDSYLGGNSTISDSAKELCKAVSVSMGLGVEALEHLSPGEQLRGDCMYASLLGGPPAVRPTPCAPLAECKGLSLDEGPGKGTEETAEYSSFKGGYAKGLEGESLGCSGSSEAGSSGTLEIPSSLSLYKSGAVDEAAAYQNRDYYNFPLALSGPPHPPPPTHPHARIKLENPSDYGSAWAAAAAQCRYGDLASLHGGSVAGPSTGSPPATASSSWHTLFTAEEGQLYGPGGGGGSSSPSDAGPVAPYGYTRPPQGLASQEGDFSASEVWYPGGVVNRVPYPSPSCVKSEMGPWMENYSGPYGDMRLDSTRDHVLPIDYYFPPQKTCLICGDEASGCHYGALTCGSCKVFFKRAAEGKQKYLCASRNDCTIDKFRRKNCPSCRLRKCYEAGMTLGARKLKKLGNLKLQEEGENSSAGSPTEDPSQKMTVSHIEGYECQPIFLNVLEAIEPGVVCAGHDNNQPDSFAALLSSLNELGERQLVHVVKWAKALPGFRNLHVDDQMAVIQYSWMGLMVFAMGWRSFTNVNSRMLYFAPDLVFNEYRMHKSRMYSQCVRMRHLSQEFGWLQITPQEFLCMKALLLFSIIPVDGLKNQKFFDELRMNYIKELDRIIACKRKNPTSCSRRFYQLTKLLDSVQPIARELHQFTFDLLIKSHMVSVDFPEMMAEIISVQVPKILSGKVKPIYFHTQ
human Thyroid Receptor Alpha (TRa), THRA (gene 7067), sequence (P10827 whole entry, looked up): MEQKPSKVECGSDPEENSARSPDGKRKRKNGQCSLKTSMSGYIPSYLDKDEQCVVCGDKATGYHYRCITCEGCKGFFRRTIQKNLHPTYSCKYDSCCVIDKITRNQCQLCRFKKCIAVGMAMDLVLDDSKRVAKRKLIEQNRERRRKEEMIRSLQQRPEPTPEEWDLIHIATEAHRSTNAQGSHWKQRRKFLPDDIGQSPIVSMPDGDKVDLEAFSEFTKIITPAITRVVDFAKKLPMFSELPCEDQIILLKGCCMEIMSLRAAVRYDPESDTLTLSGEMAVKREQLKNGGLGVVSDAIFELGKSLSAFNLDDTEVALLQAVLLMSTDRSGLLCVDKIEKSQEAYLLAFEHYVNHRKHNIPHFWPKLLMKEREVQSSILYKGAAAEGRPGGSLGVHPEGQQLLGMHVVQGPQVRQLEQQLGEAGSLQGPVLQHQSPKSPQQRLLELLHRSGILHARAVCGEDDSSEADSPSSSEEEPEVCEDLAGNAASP
Peroxisome proliferator-activated receptor gamma (Homo sapiens), sequence (P37231 whole entry, looked up): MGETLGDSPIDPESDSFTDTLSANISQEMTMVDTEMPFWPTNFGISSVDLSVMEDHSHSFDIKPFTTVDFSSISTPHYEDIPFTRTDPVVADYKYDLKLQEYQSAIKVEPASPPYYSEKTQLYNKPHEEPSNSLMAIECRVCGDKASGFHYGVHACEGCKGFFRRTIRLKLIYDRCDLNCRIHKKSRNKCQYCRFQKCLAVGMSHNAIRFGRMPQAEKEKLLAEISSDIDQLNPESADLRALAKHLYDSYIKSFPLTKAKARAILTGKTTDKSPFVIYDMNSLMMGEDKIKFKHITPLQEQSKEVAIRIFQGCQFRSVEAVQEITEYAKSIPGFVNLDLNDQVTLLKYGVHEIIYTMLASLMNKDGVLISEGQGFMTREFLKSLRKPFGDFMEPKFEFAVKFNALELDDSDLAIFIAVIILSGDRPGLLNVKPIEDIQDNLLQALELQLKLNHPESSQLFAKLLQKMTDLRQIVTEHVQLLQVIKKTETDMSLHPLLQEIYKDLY
Nuclear receptor subfamily 1 group I member 2 (Homo sapiens), sequence (O75469 whole entry, looked up): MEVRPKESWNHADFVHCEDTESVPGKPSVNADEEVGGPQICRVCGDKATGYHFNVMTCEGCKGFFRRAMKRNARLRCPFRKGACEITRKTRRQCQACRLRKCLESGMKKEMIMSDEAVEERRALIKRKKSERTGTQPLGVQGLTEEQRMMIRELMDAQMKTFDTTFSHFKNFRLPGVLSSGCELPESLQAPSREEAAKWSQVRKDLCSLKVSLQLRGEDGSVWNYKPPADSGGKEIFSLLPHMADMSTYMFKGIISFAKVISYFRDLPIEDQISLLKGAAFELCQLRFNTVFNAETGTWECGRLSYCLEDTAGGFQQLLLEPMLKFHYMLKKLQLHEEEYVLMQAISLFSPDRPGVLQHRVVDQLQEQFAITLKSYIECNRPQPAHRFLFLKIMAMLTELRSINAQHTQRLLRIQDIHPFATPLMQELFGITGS
Retinoic acid receptor alpha (Homo sapiens), sequence (P10276 whole entry, looked up): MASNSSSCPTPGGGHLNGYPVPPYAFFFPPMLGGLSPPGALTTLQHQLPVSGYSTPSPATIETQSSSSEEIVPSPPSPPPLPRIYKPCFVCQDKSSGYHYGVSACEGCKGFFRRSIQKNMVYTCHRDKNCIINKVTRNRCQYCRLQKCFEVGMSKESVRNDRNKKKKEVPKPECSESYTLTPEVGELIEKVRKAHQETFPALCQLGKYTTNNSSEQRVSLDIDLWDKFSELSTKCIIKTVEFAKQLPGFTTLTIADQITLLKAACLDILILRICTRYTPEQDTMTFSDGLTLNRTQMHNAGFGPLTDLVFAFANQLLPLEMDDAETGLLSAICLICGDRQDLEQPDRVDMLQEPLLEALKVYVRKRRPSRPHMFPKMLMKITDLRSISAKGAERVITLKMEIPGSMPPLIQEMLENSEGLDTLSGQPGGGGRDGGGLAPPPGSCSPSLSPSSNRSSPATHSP
human Adenosine Transporter (Adot), SLC29A1 (gene 2030), sequence (Q99808 whole entry, looked up): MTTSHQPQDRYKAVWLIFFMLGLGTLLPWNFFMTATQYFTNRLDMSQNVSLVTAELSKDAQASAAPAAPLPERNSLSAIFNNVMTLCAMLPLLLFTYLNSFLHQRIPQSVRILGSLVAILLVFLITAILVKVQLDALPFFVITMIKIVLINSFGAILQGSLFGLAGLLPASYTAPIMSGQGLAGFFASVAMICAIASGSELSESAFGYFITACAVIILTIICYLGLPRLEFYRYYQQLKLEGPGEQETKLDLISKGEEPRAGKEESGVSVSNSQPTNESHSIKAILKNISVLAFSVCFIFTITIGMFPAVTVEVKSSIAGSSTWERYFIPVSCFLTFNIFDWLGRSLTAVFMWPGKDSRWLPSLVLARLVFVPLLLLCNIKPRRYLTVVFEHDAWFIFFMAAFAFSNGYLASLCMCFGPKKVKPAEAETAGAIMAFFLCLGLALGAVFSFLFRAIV

`CC(C)(c1ccc(Oc2ccc(N)cc2)cc1)c1ccc(Oc2ccc(N)cc2)cc1`: in assay [1], the outcome was inactive.
With `CCCCCCCCCCCC(=O)O`, the call in assay [2] and in assay [3] was inactive.
Regarding `CCCCC=O`, the molecule was classed as inactive in assay [4].
Regarding `CCCCc1ccc2ccccc2c1S(=O)(=O)O`, the figures for the AC50 in assay [5] and in assay [2] were 7.95 µM (active) and 4.06 µM (active), respectively. The call in [3] was inactive.
`Cc1[nH]nc2c1N=C(c1ccccc1Cl)c1cc([N+](=O)[O-])ccc1N2`: the molecule was classed as inactive in assay [4].
As to `CCCCc1oc2ccccc2c1C(=O)c1cc(I)c(OCCN(CC)CC)c(I)c1`, the concentration at half-maximal activity (AC50) in assay [6] is 17.8 µM (active).
In the case of `CCCCCC(C)OC(=O)COc1ccc(Cl)c2cccnc12` (stereo not drawn), in [2], the call was inactive.
On to `CC1=NN(c2ccccc2)C(=O)C1`, for which the AC50 in assay [5] was 45.7 µM (active).
Consider `CCN(CC)CC`, for which, in assay [7], the molecule was called inactive.
On to `CN(Cc1cnc2nc(N)nc(N)c2n1)c1ccc(C(=O)N[C@@H](CCC(=O)O)C(=O)O)cc1`, for which the result in [1] and in assay [6] was inactive.
In the case of `Cc1cc(C(=C2C=CC(=Nc3ccc(S(=O)(=O)O)cc3)C=C2)c2ccc(Nc3ccc(S(=O)(=O)O)cc3)cc2)cc(S(=O)(=O)O)c1N`, the AC50 in assay [8] was 17.5 µM (active); in assay [5] it was 1.32 µM (active); in assay [2] it was 0.574 µM (active); in [1] it was 1.22 µM (active). In addition, the molecule was called inactive in assay [4] and in assay [3].
As for `C=CC(=C)CC/C=C(\C)CCC=C(C)C`, the call in [5] was inactive.
As for `Cc1ccc(S(=O)(=O)O)cc1`, the molecule was classed as inactive in assay [2].
Take `CCCCCCCCCCCCCCCCCC[N+](C)(C)Cc1ccccc1`: the AC50 in [7] was 2.32 µM (active).
Take `CCCCCCCCCC=CCC1CC(=O)OC1=O` (stereo not drawn): in assay [2], the molecule was classed as inactive. In assay [3], the AC50 is 25 µM (active).
Regarding `COC1=CC(=O)C[C@@H](C)[C@]12Oc1c(Cl)c(OC)cc(OC)c1C2=O`, the AC50 in [6] is 3.8 µM (active).
For the molecule `CS(=O)(=O)c1ccc([C@@H](CC2CCCC2)C(=O)Nc2cnccn2)cc1Cl`, the AC50 in assay [9] is 25 µM (active).
Take `CN(C)c1ccc(C(=C2C=CC(=[N+](C)C)C=C2)c2ccccc2)cc1`: the AC50 in [7] was 9.34 µM (active) and 12.5 µM (active); in assay [6], 4.17 µM (active) and 3.93 µM (active).
`CCC(C)c1ccccc1O` (stereo not drawn): the call in [6] and in assay [3] was inactive.
Consider `O=C1NS(=O)(=O)c2ccccc21`, for which the molecule was called inactive in assay [2].
On to `C=CC(C)(CCC=C(C)C)OC(C)=O` (stereo not drawn), for which the call in [3] was inactive.
For the molecule `CC[N+](CC)(CC)Cc1ccccc1`, the AC50 in [7] is 15.5 µM (active).
`N=C(N)c1ccc(OCCCCCOc2ccc(C(=N)N)cc2)cc1`: the AC50 in assay [6] was 2.07 µM (active). The outcome in assay [10] was inactive.
For `CC(C)(C)c1ccc(O)c(O)c1`, the AC50 in [6] was 45.5 µM (active).
On to `CN(C)CCOC(c1ccccc1)c1ccccc1`, for which the AC50 in assay [6] is 6.23 µM (active); in [10] it was 2.98 µM (active).
Turning to `Clc1ccc(Nc2nnc(Cc3ccncc3)c3ccccc23)cc1`, the AC50 in assay [6] is 6.66 µM (active).
Take `c1cnc2c(c1)ccc1cccnc12`: in [4], the AC50 was 0.241 µM (active).
On to `NC(=NCCCCCCN=C(N)/N=C(\N)Nc1ccc(Cl)cc1)/N=C(\N)Nc1ccc(Cl)cc1`, for which the AC50 in assay [5] was 3.08 µM (active); in assay [1], 15.4 µM (active); in assay [7] it was 23.1 µM (active); in assay [6] it was 0.868 µM (active). Moreover, the molecule was called inactive in assay [2].
In the case of `C[C@]12CC[C@@H]3c4ccc(O)cc4CC[C@H]3[C@@H]1C[C@@H](O)[C@@H]2O`, the molecule was called inactive in [5]. In addition, the AC50 in assay [6] was 3.04 µM (active).
Take `CCC(=O)O`: the AC50 in assay [5] was 0.202 µM (active).
Turning to `CCCCCc1ccc(O)cc1`, the AC50 in [6] was 10.5 µM (active).
Take `CC(O)COc1ccccc1` (stereo not drawn): the call in assay [3] was inactive.
For the molecule `O=C(CCCN1CCC(O)(c2ccc(Cl)cc2)CC1)c1ccc(F)cc1`, the AC50 in assay [6] was 0.923 µM (active). In [10], the call was inactive.
Take `CCCCCCCCCCCC`: the results for the AC50 in [5], in assay [2] and in [3] were 0.703 µM (active), 2.03 µM (active) and 0.401 µM (active), respectively. In assay [3], the call was inactive.
As to `CC(C)[C@@H]1CC[C@@H](C)C[C@H]1O`, the call in [3] was inactive.
As for `CCCCCCCCCCCCOC(=O)c1cc(O)c(O)c(O)c1`, the AC50 in assay [5] is 12.7 µM (active). Besides, the call in [3] was inactive.
Consider `O=C1OC2(c3ccccc31)c1cc(I)c(O)c(I)c1Oc1c2cc(I)c(O)c1I`, for which the AC50 in [8] is 19.9 µM (active).
For `O=C(c1ccccc1)c1ccccc1`, in [6], the result was inactive.
As for `O=C(O)c1cccc(C(=O)O)n1`, in assay [4], the AC50 is 28.1 µM (active).

What is called AC50 is the midpoint of the concentration-response curve, whichever way the signal moves.
